According to PubChem BioAssay (NCI):
Compounds without any hit were thinned out: in the full panel of roughly 79,000, 15% have a hit. Rule as the data show it: active = growth inhibition above about 70%; inactive = the rest.

What was measured:
[1] = NCI Yeast Anticancer Drug Screen. Data for the rad50 strain (AID 155);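 also: 0% = growth of vehicle-only cultures of the same strain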; conditions: S. cerevisiae rad50 strain growth inhibition; at 50.0 µM; hits give high values
Outline: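 A DNA repair-deficient yeast mutant serves as the test organism; compound-induced growth inhibition is calculated against vehicle-treated cells.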

[2] = NCI Yeast Anticancer Drug Screen. Data for the mec2-1 strain (AID 157); conditions: S. cerevisiae mec2-1 strain, at 50.0 µM, hits give high values
Outline: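 Vehicle-treated cultures served as reference for growth inhibition of compound-exposed mec2-1 yeast.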

[3] = NCI Yeast Anticancer Drug Screen. Data for the sgs1 mgt1 strain (AID 161);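 also: 0% = growth of cultures given vehicle only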; conditions: S. cerevisiae sgs1 mgt1 strain, at 50.0 µM, hits give high values
Outline: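 Mutant yeast exposed to compound; growth scored against vehicle-only wells.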

[4] = NCI Yeast Anticancer Drug Screen. Data for the cln2 rad14 strain (AID 165);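 also: 0% = growth equal to vehicle treated cultures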; conditions: S. cerevisiae cln2 rad14 strain, at 50.0 µM, hits give high values
Outline: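 Each compound was tested on cln2 rad14 yeast. Inhibition of growth was calculated against vehicle-exposed controls.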

[5] = NCI Yeast Anticancer Drug Screen. Data for the bub3 strain (AID 167); conditions: S. cerevisiae bub3 mutant strain, at 50.0 µM, hits give high values
Outline: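 Inhibition values come from growth of compound-treated mutant yeast normalised to vehicle-treated controls.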

[6] = NCI Yeast Anticancer Drug Screen. Data for the mlh1 rad18 strain (AID 175); conditions: S. cerevisiae mlh1 rad18 strain growth inhibition; at 50.0 µM; hits give high values
Outline: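 Vehicle-treated cultures served as the reference for growth inhibition in a yeast strain carrying DNA damage repair alterations exposed to each compound.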

Measured: growth inhibition

O=C1c2cccc3cccc(c23)C(=O)N1CCO
inactive: [1] 50.6% | [2] 22.2% | [3] 39.9% | [4] 17.9% | [5] 16.2% | [6] 33.2%

CCc1nc2c([nH]1)C(=O)c1ccccc1C2=O
inactive: [1] 68.1% | [2] 19.2% | [3] 44.2% | [4] 9.25% | [5] 18.7% | [6] 42%

O=C(O)/C(O)=C(/O)C(=O)O.[NH-]C1CCCCC1[NH-].[Pt+2]
inactive: [1] 27.3% | [2] 29.1% | [3] 28.4% | [4] 16.1% | [5] 26.9% | [6] 25.6%

C/C(C/C(C)=N/C(N)=S)=N\C(N)=S
inactive: [1] -37.5% | [2] -23.1% | [3] -15.8% | [4] -12.4% | [5] 0.15% | [6] -13.5%

CCCC/C(=N/O)c1ccccc1
inactive: [1] 7.4% | [2] 0.7% | [3] -2.65% | [4] -9.1% | [5] -21.6% | [6] -6.95%

NC(=O)N1CCc2ccccc2C1c1ccccc1 (centres undefined)
inactive: [1] -2.95% | [2] -12.7% | [3] -7.55% | [4] -14.4% | [5] 9.25% | [6] -21.4%

Nc1nc(-c2cccc([N+](=O)[O-])c2)c(N=Nc2ccc(Br)cc2)s1
inactive: [1] 10.3% | [2] 12.4% | [3] 23.1% | [4] 15.8% | [5] -3.25% | [6] 5.95%

Cc1ccc(NC(=O)CCC(=O)C2CC(=O)CCC2=O)cc1C (centres undefined)
inactive: [1] -22.6% | [2] -14.8% | [3] -0.7% | [4] 5.75% | [5] 6.4% | [6] -9.9%

CCN1N=Nc2ccccc2NC1=O
inactive: [1] 18.1% | [2] 9.85% | [3] 8.45% | [4] 4.5% | [5] -13.1% | [6] -25.3%

O=C(O)COc1ccccc1C1CCCCC1
inactive: [1] 0.15% | [2] 7.6% | [3] 6.25% | [4] -4.9% | [5] -18.6% | [6] -2.2%

O=C1NC(=S)SC1=C1CCCCC1
inactive: [1] 22.9% | [2] 42.5% | [3] 41.6% | [4] 34.5% | [5] 37.9% | [6] 28.2%

CN1C(=O)C2CSCN2C1=S (centres undefined)
inactive: [1] -38% | [2] -7.7% | [3] -5.4% | [4] -12.3% | [5] -13.6% | [6] 5.1%

CCCCCC#CC1OC1(C)C (centres undefined)
inactive: [1] -2.1% | [2] -8.05% | [3] -2.8% | [4] -27% | [5] 5.95% | [6] -12.2%

COc1ccc(NC(=O)C/C(C)=C2/C(=O)NN(c3ccccc3)C2=O)cc1
inactive: [1] 33.5% | [2] 15.2% | [3] 39.9% | [4] 4.5% | [5] 19.1% | [6] 41.1%

BrC=C1c2ccccc2-c2ccccc21
inactive: [1] 5.45% | [2] -7.35% | [3] 3.9% | [4] 22.6% | [5] 2.35% | [6] 4.55%

Cc1ccc(NC(=O)CC(=O)n2nc(-c3ccccc3)c(N=Nc3ccc(Cl)cc3)c2-c2ccccc2)cc1
inactive: [1] 9.95% | [2] 4% | [3] 13.9% | [4] 22.7% | [5] 46% | [6] 37.7%

O=C(COc1ccccc1)OC1CCCCC1C1CCCCC1 (centres undefined)
inactive: [1] 13.2% | [2] 13% | [3] 4.05% | [4] 21.5% | [5] 2.6% | [6] 14.2%

C[C@]12C(=O)C=CCC1=CC[C@@H]1[C@@H]2[C@H]2CC3(O)C(=O)O[C@@]4(C)[C@H]5C[C@@]6(C)[C@@H]7[C@@]2(O)[C@]1(OC[C@H]6C(=O)O5)O[C@]734 (some centres undefined)
inactive: [1] 9.6% | [2] 16.3% | [3] -9.3% | [4] 1% | [5] -22.4% | [6] -55%

CC(C)(Cc1ccccc1)NC1=NCCO1
inactive: [1] -31.9% | [2] -18.8% | [3] -17.6% | [4] -6.2% | [5] -12.2% | [6] -2.6%
